# Laboratory results taken from PubChem BioAssay (NCATS).
# Unmarked numbers belong to inactive results. Records with an inconclusive call do not appear. Where a call stands in place of a potency, no number is given. Active and inactive are the calls of the source. The call rests on the fitted dose curve; in most records, active means well fitted curve in the direction sought with a large enough effect; inconclusive means small, poorly fitted or top-dose-only effect, or another doubt; inactive means no such curve, though single readings can be large; an effect the other way counts as inactive or inconclusive.
# Tests used:
# [1] = qHTS assay for measurement of the activity of small molecule inhibitors on Zika virus induced Caspase-3 activity in human iPSC derived neural progenitor cells (hNPCs) (AID 1224857); further: nearly all actives have a fitted effect of over 65% in size
# Procedure, shortened: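 Quantitative HTS format: human iPSC neural progenitors, 1 h compound pretreatment, ZIKV 2 FFU/cell for 6 h at 37 C. Percent inhibition derived from luminescent caspase-3/7 signal between uninfected and infected controls.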
# [2] = qHTS assay for measurement of the activity of small molecule inhibitors on Zika virus induced Caspase-3 activity in human astrocytoma cells (AID 1224859)
# Procedure, shortened: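 Readout is luminescence from Caspase-Glo 3/7 added after a 6 h ZIKV infection (2 FFU/cell) of compound-pretreated (1 h) SNB-19 cells; data expressed as % inhibition versus uninfected and infected wells.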
# [3] = qHTS assay to identify small molecule inhibitors of chordoma cells - UCH-1 (AID 1259355); further: nearly all actives have a fitted effect of over 55% in size
# Procedure, shortened: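 Screening used approved and investigational drugs in 15-point titration against 800 seeded cells per well. A fixed combination of auranofin with camptothecin, doxorubicin, rubitecan and topotecan followed compound addition, and growth was scored by CellTiter-Glo after 48hr.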
# [4] = qHTS assay to identify small molecule inhibitors of chordoma cells - UCH-2 (AID 1259356); further: potency means the concentration at half of the fitted maximal effect; on activity change, negative = inhibition: series mostly up to about 46 µM
Compound,Potency [1],outcome [2],Potency [3],Potency [4],"activity change, negative = inhibition [1]","activity change, negative = inhibition [2]"
NS(=O)(=O)c1cc2c(cc1Cl)NC(CC1CCCC1)NS2(=O)=O (centres undefined),inactive,inactive,inactive,inactive,–,–
FC1(F)C(F)(F)C(F)(F)C2(F)C(F)(F)C(F)(F)C(F)(F)C(F)(F)C2(F)C1(F)F (centres undefined),inactive,inactive,inactive,inactive,–,–
CCC(Cc1c(I)cc(I)c(N)c1I)C(=O)O (centres undefined),inactive,inactive,inactive,inactive,–,–
CCCCOC(=O)CC(CC(=O)OCCCC)(OC(C)=O)C(=O)OCCCC,inactive,inactive,inactive,inactive,–,–
NCCNc1cccc2ccccc12,inactive,inactive,inactive,inactive,–,–
COc1ccc(CCN(C)CCCN2CCc3cc(OC)c(OC)cc3CC2=O)cc1OC,inactive,inactive,inactive,inactive,–,–
C[C@@H](O)[C@H]1C(=O)N2C(C(=O)O)=C(S[C@@H]3CN[C@H](CNS(N)(=O)=O)C3)[C@H](C)[C@H]12,inactive,inactive,inactive,inactive,–,–
CC[C@]12CCCN3CCc4c(n(c5ccccc45)C(=O)C1)[C@@H]32,inactive,inactive,inactive,inactive,–,–
CN(C)CCC[C@@]1(c2ccc(F)cc2)OCc2cc(C#N)ccc21,inactive,inactive,inactive,inactive,–,–
NC(=O)C1(N2CCCCC2)CCN(CCCC(=O)c2ccc(F)cc2)CC1,inactive,inactive,inactive,inactive,–,–
Cc1ccc2c(Br)cc(Br)c(O)c2n1,inactive,inactive,inactive,inactive,–,–
Cc1cccc(C)c1NC(=O)CN1CCCC1,inactive,inactive,inactive,inactive,–,–
Nc1ccc(C(=O)NCC(=O)O)cc1,inactive,inactive,inactive,inactive,–,–
CCC1NC(=O)c2cc(S(N)(=O)=O)c(Cl)cc2N1 (centres undefined),inactive,inactive,inactive,inactive,–,–
N/C(=N\N=C\c1ccc(Cl)cc1)N/N=C/c1ccc(Cl)cc1,inactive,inactive,inactive,inactive,–,–
CC(=O)NCCCCCC(=O)O,inactive,inactive,inactive,inactive,–,–
O=C1C(CCS(=O)c2ccccc2)C(=O)N(c2ccccc2)N1c1ccccc1 (centres undefined),inactive,inactive,inactive,inactive,–,–
O=C(O)CCC(=O)Nc1ccc(S(=O)(=O)Nc2nccs2)cc1,inactive,inactive,inactive,inactive,–,–

Compound,Potency [1],outcome [2],Potency [3],Potency [4],"activity change, negative = inhibition [1]","activity change, negative = inhibition [2]"
NC(=O)c1ccccc1O,inactive,inactive,inactive,inactive,–,–
CCN(CC)CCNc1ccc(CO)c2sc3ccccc3c(=O)c12,inactive,inactive,inactive,25.9 µM (active),–,–
O=C(Nc1ccc([N+](=O)[O-])cc1)Nc1ccc([N+](=O)[O-])cc1,inactive,inactive,inactive,inactive,–,–
Nc1ccc(S(=O)(=O)NCc2ccccc2)cc1,inactive,inactive,inactive,inactive,–,–
COc1ccc(C(Cl)=C(c2ccc(OC)cc2)c2ccc(OC)cc2)cc1,inactive,inactive,inactive,inactive,–,–
CCCCCCCCCCCCCCC[C@H](O)[C@@H](N)CO,inactive,inactive,inactive,inactive,–,–
COc1ccc2c(c1)c1c3n2CCN(C)C3=NCC1,inactive,inactive,inactive,inactive,–,–
O=C(O)P(=O)(O)O,inactive,inactive,inactive,inactive,–,–
CC(=O)Nc1ccc(OC(=O)c2ccccc2OC(C)=O)cc1,inactive,inactive,inactive,inactive,–,–
CC(C)CCCC(C)N (centres undefined),inactive,inactive,inactive,inactive,–,–
O=C(O)CCc1nc2ccccc2[nH]1,inactive,inactive,inactive,inactive,–,–
CCc1ccc(C(=O)C(C)CN2CCCCC2)cc1 (centres undefined),inactive,inactive,inactive,inactive,–,–
NC(=S)N/N=C/c1cccnc1,inactive,inactive,inactive,inactive,–,–
O=C(CCCN1CC=C(n2c(=O)[nH]c3ccccc32)CC1)c1ccc(F)cc1,inactive,inactive,inactive,inactive,–,–
N[C@H](C(=O)O)[C@@H](O)c1ccc(O)c(O)c1,inactive,inactive,inactive,inactive,–,–
CCOC(=O)[C@@](C)(N)Cc1ccc(O)c(O)c1,inactive,inactive,inactive,inactive,–,–
CC(=O)OCC(=O)[C@H]1CC[C@H]2[C@@H]3CCC4=CC(=O)CC[C@]4(C)[C@H]3CC[C@]12C,inactive,inactive,inactive,inactive,–,–
N=C(N)N1CCc2ccccc2C1,–,–,inactive,inactive,-12.7% [at 4.53 µM],-0.144% [at 4.53 µM]
